These results are taken from the supplement of paper PMC10105736.

Values without a mark were called inactive.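 How the source made its calls: active = MAPPIT score above the 99th percentile of random reference set scores in the same batch; inactive = at or below it.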

Holding throughout (experiment): MAPPIT interaction score (arbitrary units); higher = stronger binary interaction signal, active = hit call of the paper
The target in assay [1] is CG12253. To be noted: MAPPIT configuration: N-C; pair source set: screen_3.
In assay [2] the target is Hsp70Aa. To be noted: MAPPIT configuration: N-N; pair source set: Lit-BS-16.
The target of assay [3] is CG12567. To be noted: pair source set: RRS.
In assay [4] the target is CG14664. To be noted: pair source set: RRS.
For assay [5], the target named is DIP1. To be noted: MAPPIT configuration: N-N; pair source set: screen_2.
Assay [6] concerns the target GstZ2. To be noted: pair source set: RRS.
In assay [7] the target is CG12307. To be noted: MAPPIT configuration: N-C; pair source set: screen_3.
Assay [8] has as its target CG5151. To be noted: MAPPIT configuration: N-N; pair source set: Curagen_high_conf.
For assay [9], the target named is Npl4. To be noted: MAPPIT configuration: N-N; pair source set: Finley_Y2H.
The target of assay [10] is PAN3. To be noted: MAPPIT configuration: N-N; pair source set: Finley_Y2H.
In assay [11] the target is Sxl. To be noted: MAPPIT configuration: N-N; pair source set: Finley_Y2H.
Assay [12] has as its target mxt. To be noted: MAPPIT configuration: N-N; pair source set: screen_1.
Assay [13] has as its target CG30324. To be noted: MAPPIT configuration: N-C; pair source set: screen_3.
The target in assay [14] is en. To be noted: MAPPIT configuration: N-C; pair source set: screen_4.
For assay [15], the target named is CG12470. To be noted: MAPPIT configuration: N-N; pair source set: Finley_Y2H.
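Further: HEK293T cells with Epo stimulation, STAT-responsive firefly luciferase reporter, fold induction versus unstimulated cells divided by the larger fold induction of two negative controls lacking either bait or prey.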

B1: Sry-alpha (protein)
chain: MEQLLAQLHTCSELIAEGYSSTGNIGWLNEFCATFLDFASDLKARLPEVAPSGANLDVETIFLCLTQVVTCITHLERTISMEAPHMTRQHFLDRLDWCLRRLLVSLTQLEGNVTPVKNLEDHSFVELMDLALDHLDDYMEKLAQQRNNSLHILEESFTEDTYQLASIVNHIVRHALAFANVAIHSDKKALTALCETLLAECATFHEEAGEPNSGHRKLEALSLERALYALESFLNEALLHLLFVSLIDLENASVEKLKDALQRDPAGAQELISAFDTNMDRIQQIGVLAIAFSQDIKTKTIVRSCLASLESLDACIVPALQLPESTSSAHHAEVLQEHFNQELLIFRNVIHEIIDSCSLINNYLDMLGERIHVQDKSHLKLIVQRGGVVVDHFRLPVNYSGLSEDGKRVHKDLILILRECQAVVNLDVPVDPKRIVKRLKILYSVLAKLRDLICRDNLEPDSSVASEAQVPSSATRTFVRSSRSFGKRHRSFVKQTGNCSVFGPQDSLAESGHSESDLISFQITEILRLD
In the case of B1, the MAPPIT interaction score in assay [1] was 0.332; in assay [2] it was 3.5 (active).

B2: Adar (protein)
chain: MKFDSRVMLNSANNNSPQHPVSAPSDINMNGYNRKLPQKRGYEMPKYSDPKKKMCKERIPQPKNTVAMLNELRHGLIYKLESQTGPVHAPLFTISVEVDGQKYLGQGRSKKVARIEAAATALRSFIQFKDGAVLSPLKPAGNLDFTSDEHLENGIENLSSSKMFEIIQTMLTEKLSNPTSLEQPTFCMSQNVSKSAITVDGQKKVPDKGPVMLLYELFNDVNFECINIDGAQNNCRFKMTVTINEKKFDGTGPSKKTAKNAAAKAALASLCNISYSPMVVPQKNVPLPIDDKSSSMELPQIHADTIGRLVLEKFMEVIKGQEAYSRRKVLAGIVMTENMNFCEAKVISVSTGTKCVSGEHMSVNGAVLNDSHAEIVSRRCLLKYLYAQLDLQCNQATAYQSIFVRNTDGQYPYKLKSGVHFHLYINTAPCGDARIFSPHENDTGVDKHPNRKARGQLRTKIESGEGTIPVKSSDGIQTWDGVLQGQRLLTMSCSDKIARWNIVGIQGSLLSSIIEPVYLHSIVLGSLLHPEHMYRAVCGRIEKSIQGLPPPYHLNKPRLALVTSAEPRNQAKAPNFGINWTIGDTELEVVNSLTGRTIGGQVSRITKQAFFVKYGFLMANLPGILVRKVTTDYGQTKANVKDYQIAKLELFSAFKREDLGSWLKKPIEQDEFGLAE
B2: the MAPPIT interaction score in assay [3] (MAPPIT configuration: N-C) was 0.742; in [3] (MAPPIT configuration: N-N) it was 1.87; in [4] (MAPPIT configuration: N-C), -0.248; in [4] (MAPPIT configuration: N-N) it was 0.297; in assay [5], -0.0973; in [6] (MAPPIT configuration: N-C) it was 0.124. Moreover, the MAPPIT interaction score in [6] (MAPPIT configuration: N-N) is -0.194.

B3: CycG (protein)
chain: MSVPVRYSSAAAEYAAEVDCELESTLQQQQQLHLQQQYEQYQHYQYQREQDIAYYCQLQAARQQEQLMQQRTSMSSSVMPGLALPQDHQDHPAALLNGPHNNNIGLAMDAHSINAILVDDEQPSTSAQAAAAAAASAGGSAGAGSGSGLGGAIGGGKLANGINRNAEMPTDWMRIADEGRYGTPGAAGLEYQKYEQQQQLEDLAESEAGAVGGASNNNGESSSSLKKLEDQLHALTSDELYETLKEYDVLQDKFHTVLLLPKESRREVTAGGRDGSAYVLRCLKMWYELPSDVLFSAMSLVDRFLDRMAVKPKHMACMSVASFHLAIKQLDLKPIPAEDLVTISQCGCTAGDLERMAGVIANKLGVQMGHAPITSVSYLRIYYALFRNLAKEIGGDFFKFYQQLIKLEELENRLEILMCDVKTTVITPSTLALVLICLHLDFHIKESYTRGSPELKHVFEYILFLQQYMRIPDRVFTCGFSIVSGILSHYNGQNKAPYKQRLVWKLSSRTLRVLRPINRFSSDLPTIEEGIPNALDDGLRSRTESISSEEEEDWPTSPIIPIFEQC
For B3, the MAPPIT interaction score in [7] was 0.375; in assay [8] it was 0.112; in assay [9], 3.83 (active); in assay [10] it was 0.781; in [11] it was 1.86; in assay [12] it was -0.277.

B4: osk (protein)
chain: MAAVTSEFPSKPISYTSTNTSAKTYYLKSVKKRVTTCFQQLRDKLQSSGSFRKSSSSCLNQIFVRSDFSACGERFRKIFKSARKTELPELWKVPLVAHELTSRQSSQQLQVVARLFSSTQISTKEITYNSNSNTSENNMTIIESNYISVREEYPDIDSEVRAILLSHAQNGITISSIKSEYRKLTGNPFPLHDNVTDFLLTIPNVTAECSESGKRIFNLKASLKNGHLLDMVLNQKERTSDYSSGAPSLENIPRAPPRYWKNPFKRRALSQLNTSPRTVPKITDEKTKDIATRPVSLHQMANEAAESNWCYQDNWKHLNNFYQQASVNAPKMPVPINIYSPDAPEEPINLAPPGHQPSCRTQSQKTEPTENRHLGIFVHPFNGMNIMKRRHEMTPTPTILTSGTYNDSLLTINSDYDAYLLDFPLMGDDFMLYLARMELKCRFRRHERVLQSGLCVSGLTINGARNRLKRVQLPEGTQIIVNIGSVDIMRGKPLVQIEHDFRLLIKEMHNMRLVPILTNLAPLGNYCHDKVLCDKIYRFNKFIRSECCHLKVIDIHSCLINERGVVRFDCFQASPRQVTGSKEPYLFWNKIGRQRVLQVIETSLEY
In the case of B4, the MAPPIT interaction score in assay [7] is 2.35; in assay [13], 0.362; in [14], 0.844.

B5: SNRPG (protein)
chain: MSKAHPPEVKKYMDKRMMLKLNGGRAVTGILRGFDPFMNVVLDDTVEECKDNTKNNIGMVVIRGNSIVMVEALDRV
Take B5: the MAPPIT interaction score in assay [15] is 2.32.
